High-throughput results: PubChem, National Center for Advancing Translational Sciences (NCATS)
TRb SRC2 PPI: qHTS for Inhibitors of the Interaction of Thyroid Hormone Receptor and Steroid Receptor Coregulator 2; AID 1469, 2008; 280,000 tested, 0.065% active; TRbeta-SRC2 peptide binding, fluorescence polarization; receptor liganded with 1 µM T3; Thyroid hormone receptor beta (Homo sapiens), P10828; Potency, µM (highest dose often 106 µM), without a hit: at the top dose activity change, negative = inhibition, hits mostly inhibitors;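 further: plate controls were bound peptide for no effect and peptide without receptor for full effect; nearly all actives have a fitted effect of over 50% in size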
Target sequence (P10828 whole entry, looked up): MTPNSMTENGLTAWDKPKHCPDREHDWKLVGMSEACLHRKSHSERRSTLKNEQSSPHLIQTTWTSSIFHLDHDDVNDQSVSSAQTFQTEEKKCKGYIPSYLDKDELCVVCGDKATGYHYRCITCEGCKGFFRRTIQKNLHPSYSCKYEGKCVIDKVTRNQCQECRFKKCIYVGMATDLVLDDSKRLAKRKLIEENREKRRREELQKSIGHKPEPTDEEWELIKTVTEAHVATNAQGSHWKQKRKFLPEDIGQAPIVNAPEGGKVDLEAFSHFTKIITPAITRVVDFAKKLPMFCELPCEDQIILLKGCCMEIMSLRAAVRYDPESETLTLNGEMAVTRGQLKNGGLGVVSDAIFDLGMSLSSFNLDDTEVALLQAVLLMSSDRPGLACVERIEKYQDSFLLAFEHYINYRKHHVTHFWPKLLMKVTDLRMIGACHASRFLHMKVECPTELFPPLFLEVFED
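Read-out is fluorescence polarization (555 nm excitation, 632 nm emission) of a Texas Red SRC2 coactivator peptide; loss of signal reflects blocked binding to human TRb ligand-binding domain in the presence of 1 uM T3.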
Tau FP inhib: qHTS for Inhibitors of Tau Fibril Formation, Fluorescence Polarization; Microtubule-associated protein tau (Homo sapiens), P10636; K18 P301L tau heparin fibrillization, Alexa594 FP, 6 h; Potency, µM (doses to about 57.7 µM), for inactives: at the top dose activity, negative = inhibition, hits mostly inhibitors; 280,000 tested, 0.39% active; further: nearly all actives have a fitted effect of over 55% in size
Target sequence (P10636 561-689 P618L limits assumed): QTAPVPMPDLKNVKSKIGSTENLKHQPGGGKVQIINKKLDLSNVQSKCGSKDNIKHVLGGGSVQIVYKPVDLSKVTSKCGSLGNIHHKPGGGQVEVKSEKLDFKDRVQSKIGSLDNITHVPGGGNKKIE
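Heparin (20 uM) drove fibril formation of recombinant tau K18 P301L, 15 uM unlabeled with 0.24 uM Alexa 594 label, for 6 hr at 37 C in 100 mM sodium acetate pH 7. Fluorescence polarization (555/632 nm) read 1 hr after 30 uM ThT.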
Tau fibril ThT: qHTS for Inhibitors of Tau Fibril Formation, Thioflavin T Binding. 270,000 tested, 2.1% active. recombinant tau K18 P301L, heparin-induced fibrillization, ThT fluorescence. AID 1460, 2008. Potency, µM (doses to about 57.4 µM), without a hit: top-dose activity, negative = inhibition, hits mostly inhibitors. Microtubule-associated protein tau (Homo sapiens), P10636; further: nearly all actives have a fitted effect of over 55% in size
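Aggregation was driven by heparin (20 uM final) acting on recombinant tau […] bearing P301L in 100 mM sodium acetate pH 7; fibrils were detected with Thioflavin T.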
TR SRC2 fluor cs: Total Fluorescence Counterscreen for Inhibitors of the Interaction of Thyroid Hormone Receptor and Steroid Receptor Coregulator 2; TRb/SRC2 Texas Red total fluorescence interference; Potency, µM (top dose mostly 106 µM), without a hit: at the highest dose fluorescence change, negative = quenching; AID 1479, 2009; 280,000 tested, 0.29% active; active means well fitted curve in either direction with a large enough effect; inconclusive means small, poorly fitted or top-dose-only effect
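Human TRβ ligand-binding domain (0.6 uM) and Texas Red SRC2 peptide (20 nM) in Tris buffer with 1 uM T3 and 5% DMSO were incubated with pinned compound for 5 hr at ambient temperature. Total fluorescence was computed as S + 2P (555/632 nm).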
Tau fluor counter: Counterscreen qHTS for Inhibitors of Tau Fibril Formation, Fluorescence Polarization; Potency, µM (titrated, usually from 57.7 µM), for inactives: at the top dose activity change, negative = decrease; AID 1463, 2008; 280,000 tested, 0.93% active; tau K18 P301L (four-repeat tau fragment) Alexa594 fluorescence, heparin fibrillization; further: nearly all actives have a fitted effect of over 55% in size
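Human K18 P301L tau (15 uM unlabeled plus 0.24 uM Alexa 594-labeled, final) in 100 mM sodium acetate pH 7 was mixed with compound and 20 uM heparin and incubated 6 hr at 37 C.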
The depositor's hits bear a star; [ ] = dose if it differs, or a comment. In the library only some 3.1% were active in any assay of this set; here they are far more common. Unless noted, the call rests on the fitted dose curve; in most records, active means well fitted curve in the direction sought with a large enough effect; inconclusive means small, poorly fitted or top-dose-only effect, or another doubt; inactive means no such curve, though single readings can be large; an effect the other way counts as inactive or inconclusive. Unless noted, on the % scale 0 is the no-effect control and ±100 the full control effect; potency means the concentration at half of the fitted maximal effect.

Screening CC/C=C\CC[C@H](O)C1=CCCCC1=O returned TRb SRC2 PPI 2%[11.2 µM], Tau FP inhib -22%[11.6 µM], Tau fibril ThT -16%[11.5 µM], TR SRC2 fluor cs -1%[11.2 µM] and Tau fluor counter -24%[11.6 µM].
For COc1ccc(/C=C2\SC(=O)N(CC(=O)Nc3cccnc3)C2=O)cc1OC the results were TRb SRC2 PPI 5%, Tau FP inhib -5%, Tau fibril ThT -15%, TR SRC2 fluor cs -3% and Tau fluor counter -14%.
CCC(=O)N1CCc2cc(Br)cc(S(=O)(=O)CCC(=O)N3CCN(c4cccc(C(F)(F)F)c4)CC3)c21 was read as TRb SRC2 PPI -3%, Tau FP inhib 1%, Tau fibril ThT inconclusive, TR SRC2 fluor cs -3% and Tau fluor counter -29%.
`Nc1c(N=Nc2ccc(S(=O)(=O)CCOS(=O)(=O)O)cc2)c(S(=O)(=O)O)cc2cc(S(=O)(=O)O)c(N=Nc3ccc(S(=O)(=O)CCOS(=O)(=O)O)cc3)c(O)c12` gave TRb SRC2 PPI 30%[201 µM] and TR SRC2 fluor cs 45µM*[quencher].
Nc1cc(Cl)c(O)c(Cl)c1 was read as TRb SRC2 PPI -13%[201 µM] and TR SRC2 fluor cs inconclusive.
Screening O=c1ccsn1Cc1ccccc1 returned TRb SRC2 PPI 1%, Tau FP inhib 14µM*, Tau fibril ThT 10µM*, TR SRC2 fluor cs -3% and Tau fluor counter -17%.
COc1ccc(NC(=S)NC(=O)c2csnn2)cc1 was read as TRb SRC2 PPI 1%, Tau FP inhib -2%, Tau fibril ThT inconclusive, TR SRC2 fluor cs -2% and Tau fluor counter -10%.
Screening COc1ccc(CC(=O)Nc2c(C(=O)N3CCN(c4ccccc4F)CC3)oc3ccccc23)cc1OC returned TRb SRC2 PPI 4%, Tau FP inhib 4%, Tau fibril ThT -16%, TR SRC2 fluor cs 0% and Tau fluor counter -10%.
CN1/C(=C\C(=O)Nc2cccc(Cl)c2)C(C)(C)c2ccccc21 was read as TRb SRC2 PPI -5%, Tau FP inhib 8%, Tau fibril ThT inconclusive, TR SRC2 fluor cs 0% and Tau fluor counter 14µM*[quencher].
`COc1ccc2c(Cl)c(C(=O)N/N=C/c3c(C)[nH]c4ccccc34)sc2c1` gave TRb SRC2 PPI 3%, Tau FP inhib 8%, Tau fibril ThT 4.5µM*, TR SRC2 fluor cs 0% and Tau fluor counter 11µM*[quencher].
O=C1CC(c2ccco2)CC(O)=C1C=Nc1cc(Cl)ccc1Cl (stereo unspecified) was read as TRb SRC2 PPI 8%[53 µM], Tau FP inhib inconclusive, Tau fibril ThT 22µM*, TR SRC2 fluor cs -5%[53 µM] and Tau fluor counter -18%.
For NCCCCCCCCCCCC(=O)O the results were TRb SRC2 PPI 3%[201 µM] and TR SRC2 fluor cs -6%[201 µM].
Screening Cc1ccc(CSc2ncc(Cl)c(C(=O)Oc3ccccc3F)n2)cc1 returned TRb SRC2 PPI -1%, Tau FP inhib -12%, Tau fibril ThT 16µM*, TR SRC2 fluor cs 0% and Tau fluor counter -24%.
For O=C(CNc1cccc2ccccc12)c1ccc([N+](=O)[O-])cc1 the results were TRb SRC2 PPI 1%, Tau FP inhib inconclusive, Tau fibril ThT 14µM*, TR SRC2 fluor cs -1% and Tau fluor counter inconclusive.
Cc1cc(C2=NNC(=Nc3ccccc3)SC2)c(C)n1C was read as TRb SRC2 PPI 5%, Tau FP inhib -4%, Tau fibril ThT inconclusive, TR SRC2 fluor cs -1% and Tau fluor counter -22%.
Cc1nnc(SCC(=O)Nc2ccc(Br)cc2)[nH]c1=O was read as TRb SRC2 PPI -17%[53 µM], Tau FP inhib -2%, Tau fibril ThT 11%, TR SRC2 fluor cs 45µM*[quencher] and Tau fluor counter -4%.
For O=c1c2ccccc2nc(N/N=C/c2c(O)ccc3ccccc23)n1O the results were TRb SRC2 PPI -1%, Tau FP inhib 4%, Tau fibril ThT 11µM*, TR SRC2 fluor cs -13% and Tau fluor counter inconclusive.
`O=C1/C(=C\c2ccco2)SC(=S)N1c1ccccc1` gave TRb SRC2 PPI 10%, Tau FP inhib inconclusive, Tau fibril ThT 25µM*, TR SRC2 fluor cs inconclusive and Tau fluor counter inconclusive.
`Cc1cccc(NC(=O)CSc2nc(N)cc(N)n2)c1` gave TRb SRC2 PPI 13%, Tau FP inhib -9%, Tau fibril ThT -2%, TR SRC2 fluor cs 0% and Tau fluor counter -3%.
For O=C1/C(=C/c2ccc(F)cc2)CCC1C1CCCC1 (stereo unspecified) the results were TRb SRC2 PPI -11%, Tau FP inhib -2%, Tau fibril ThT -10%, TR SRC2 fluor cs -6% and Tau fluor counter -5%.
`COc1ccc(/C=C2\SC(=S)NC2=O)cc1OS(=O)(=O)c1ccc(NC(C)=O)cc1` gave TRb SRC2 PPI 11%, Tau FP inhib 12%, Tau fibril ThT 13µM*, TR SRC2 fluor cs -13% and Tau fluor counter -26%.
For Cc1cc(=O)c2c(O)cc(O)c(C)c2o1 the results were TRb SRC2 PPI -2%, Tau FP inhib inconclusive, Tau fibril ThT 25µM*, TR SRC2 fluor cs -3% and Tau fluor counter 28µM*[quencher].
For CCOC(=O)c1cccc(NC(=O)CC2C(=O)N(c3ccc(OC)cc3)C(=O)N2C2CCCC2)c1 (stereo unspecified) the results were TRb SRC2 PPI 3%, Tau FP inhib -2%, Tau fibril ThT -1%, TR SRC2 fluor cs -2% and Tau fluor counter -25%.
Screening NC(=O)c1c(NC(=O)c2cccs2)sc2c1CCCCCC2 returned TRb SRC2 PPI -1%, Tau FP inhib 1%, Tau fibril ThT -12%, TR SRC2 fluor cs -3% and Tau fluor counter -18%.
`COc1ccc2nc(N3CCC(C)CC3)c(C#N)cc2c1` gave TRb SRC2 PPI -1%, Tau FP inhib inconclusive, Tau fibril ThT 35µM*, TR SRC2 fluor cs -5% and Tau fluor counter inconclusive.
Cc1cc(=O)[nH]c2c3ccccc3nn12 was read as TRb SRC2 PPI 4%, Tau FP inhib -6%, Tau fibril ThT -6%, TR SRC2 fluor cs 1% and Tau fluor counter -9%.
CC(=O)Nc1ccc(SCC(CC(C)C)N2CCN(CCc3ccccc3)CCC2=O)cc1 (stereo unspecified) was read as TRb SRC2 PPI 7% and TR SRC2 fluor cs -2%.
CCOC(=O)c1c(C)[nH]c(-c2csc(N)n2)c1C was read as TRb SRC2 PPI 5%, Tau FP inhib inconclusive, Tau fibril ThT 25µM*, TR SRC2 fluor cs 4% and Tau fluor counter inconclusive.
